Data: PubChem BioAssay AID1053119 (Broad Institute, 2014)
Entries with a potency or affinity are not part of this list. Records with an inconclusive call do not appear. Unmarked numbers belong to inactive results.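 Rule for the calls: active = signal loss from cell killing with fitted potency at or below twice the top valid dose; inconclusive = flat drop of 30 to 70%, or unreliable curve fit; inactive = opposite direction, flat within 30%, or weaker potency.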

Assay: A549 cell cytotoxicity, dose response, cytotoxicity control, cherry-picks, 26 µM top dose (AID 1053119);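 note: 0% = neutral control wells and -100% = 10 µM mitoxantrone wells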
Conditions: A549 viability, CellTiter-Glo ATP luminescence, 72 h; series mostly up to 26 µM; activity change, negative = cytotoxicity: at the top concentration

Compound	activity change, negative = cytotoxicity
C[C@H](O)C#Cc1ccc2c(c1)O[C@H](CN(C)C)[C@H](C)CN([C@H](C)CO)S2(=O)=O	14.7%
C[C@H](O)C#Cc1ccc2c(c1)O[C@H](CN(C)C)[C@@H](C)CN([C@H](C)CO)S2(=O)=O	3.83%
Nc1nc(-c2cc3c(cc2Cl)OCCO3)cs1	-2.27%
COc1ccc([N+](=O)[O-])cc1NS(=O)(=O)c1ccc(C(=O)N2CCCC2)cc1	-5.09%
CO[C@H]1CN(C)C(=O)c2cc(NC(=O)Nc3ccc(Cl)c(Cl)c3)ccc2OC[C@@H](C)NC[C@H]1C	-12.1%
C[C@H]1CN([C@@H](C)CO)C(=O)c2cc(-c3ccccc3)cnc2O[C@@H]1CN(C)C(=O)c1cccc(F)c1	-5.97%
CN1c2ccc(-c3ccccc3)cc2[C@@H]2[C@@H](CCN2C(=O)CN2CCOCC2)[C@H]1CO	-3.89% [at 23.5 µM]
COc1ccc(-c2oc3ncnc(NCCCN4CCOCC4)c3c2-c2ccc(OC)cc2)cc1	-31%
Cn1cnc(S(=O)(=O)N2CCN(c3ccccc3)CC2)c1	-0.126%
O=C(Nc1ccccc1F)N1C[C@H]2[C@@H](c3ccccc31)[C@@H](CO)N2C(=O)C1CC1	-9.56%
N#Cc1ccc(-c2ccc3c(c2)[C@@H]2[C@@H](CCN2S(=O)(=O)c2cccc(F)c2)[C@@H](CO)N3)cc1	-2.88% [at 23.5 µM]
C[C@@H]1CN([C@H](C)CO)C(=O)c2cc(-c3ccccc3)cnc2O[C@H]1CN(C)C(=O)c1cccc(F)c1	-3.54%
O=C(Nc1cc(Sc2nc3ccccc3s2)cc([N+](=O)[O-])c1)c1ccccc1F	-8.23%
CC(C)Cc1nnc(NC(=O)CSc2nc(N)cc(=O)[nH]2)s1	-9.89%
C[C@H](O)C#Cc1ccc2c(c1)O[C@@H](CN(C)C)[C@H](C)CN([C@H](C)CO)S2(=O)=O	11.8%
CC1CN(C(=O)c2cc3c(=O)n4ccccc4nc3n2C)CC(C)O1 (configuration not stated)	-14.9%
C[C@@H]1CN([C@@H](C)CO)C(=O)c2cc(-c3ccccc3)cnc2O[C@H]1CN(C)C(=O)c1cccc(F)c1	-3.62%
C[C@H](CO)N1C[C@H](C)[C@H](CN(C)C)Oc2cc(C#C[C@@H](C)O)ccc2S1(=O)=O	14.3%
C[C@@H]1CN([C@H](C)CO)C(=O)c2cc(NC(=O)CCCN(C)C)ccc2O[C@H]1CN(C)Cc1ccc(-c2ccccc2)cc1	-1.25%

Compound	activity change, negative = cytotoxicity
COc1cccc(-c2ccc3c(c2)[C@H]2[C@H](CCN2S(=O)(=O)c2cccc(OC)c2)[C@@H](CO)N3)c1	-4.15%
O=C(CCNS(=O)(=O)c1cccc2nonc12)NC1CCCc2ccccc21 (configuration not stated)	10.4%
C[C@H](O)C#Cc1ccc2c(c1)O[C@@H](CN(C)C)[C@H](C)CN([C@@H](C)CO)S2(=O)=O	-2.13%
CCN(Cc1ccncc1)C(=O)c1ccc2c(c1)S(=O)(=O)c1ccccc1C2=O	-3.23%
C[C@@H](O)C#Cc1ccc2c(c1)O[C@@H](CN(C)C)[C@@H](C)CN([C@@H](C)CO)S2(=O)=O	1.66%
Cc1ccc(C(O)c2ncc(-c3cccc4ccccc34)[nH]2)cc1F (configuration not stated)	-1%
O=C(NCCS(=O)(=O)N1CCN(c2ccc(F)cc2)CC1)c1ccc(Br)o1	-7.54%
COc1cccc(-c2ccc3c(c2)[C@@H]2[C@@H](CCN2S(=O)(=O)c2cccc(OC)c2)[C@@H](CO)N3)c1	-1.38%
O=C(Nc1nc(-c2ccncc2)cs1)C1COc2ccccc2O1 (configuration not stated)	-13.6%
CCCc1cc(C(=O)OC)c(NC(=O)CCC(=O)O)s1	-7.87%
C[C@H]1CN([C@@H](C)CO)C(=O)c2cc(NC(=O)C3CCCCC3)ccc2O[C@H]1CN(C)Cc1ccc(-c2ccccc2)cc1	-12.8%
COc1ccc(-c2csc(CCn3nc(C)cc3C)n2)cc1OC	-10.7%
COc1ccc(CN(C2CCCC2)S(=O)(=O)c2ccc(-n3cnnn3)cc2)cc1OC	19%
CCOC(=O)C1=C(C)Nc2nc3ccccc3n2C1c1ccncc1 (configuration not stated)	-8.08%
COc1ncccc1C(=O)NC1CCCc2c1cnn2-c1ccc(C)c(C)c1 (configuration not stated)	-11.4%
CCOC(=O)c1cnc(SCc2nc(N)nc(Nc3ccc(OC)cc3)n2)nc1N	-4.98%
C[C@H](CO)N1C[C@H](C)[C@@H](CN(C)Cc2ccc(-c3ccccc3)cc2)Oc2ccc(NC(=O)C3CCCCC3)cc2C1=O	-11.6%
O=C(CC1Nc2ccccc2NC1=O)Nc1ccc2c(c1)OCO2 (configuration not stated)	-10.1%
